The source of these data is the supplement of paper PMC12282887.

± gives the standard deviation of the averaged measurements.

The assay concerns E. coli BW25113 marRABp lux reporter. Briefly: promoter activity interaction Z-score (Lux/OD deviation from empty-vector control); higher = stronger promoter induction by the compound. As to the method:
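E. coli BW25113 (wild type or ΔmarA/ΔsoxS/Δrob) carrying pTU175 luxCDABE promoter reporters was grown in LB in 384-well plates at 37°C with each of 94 compounds at 4 two-fold concentrations, in biological duplicates. Luminescence and OD600 were read every 30 min for 12 h and integrated as AUC over 8 h (0-8 h WT, 1-9 h mutants). Lux AUC was divided by OD AUC; the interaction score is the residual of a Huber robust fit of each promoter against the empty-vector control, then Z-transformed per promoter.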

`N=C(NCCCCCCNC(=N)NC(=N)Nc1ccc(Cl)cc1)NC(=N)Nc1ccc(Cl)cc1` [Chlorhexidine]: the “promoter activity interaction Z-score” value is, setting by setting: (0.063 µg/ml, genetic background: wild type) -0.0555 ± 0.078; (0.063 µg/ml, genetic background: ΔmarA) 0.0409 ± 0.0035; (0.063 µg/ml, genetic background: Δrob) 0.173 ± 0.2; (0.063 µg/ml, genetic background: ΔsoxS) 0.0219 ± 0.055; (0.13 µg/ml, genetic background: wild type) -0.193 ± 0.069; (0.13 µg/ml, genetic background: ΔmarA) -0.0353 ± 0.43. For the same molecule, the “promoter activity interaction Z-score” value was 0.0384 ± 0.087 (0.13 µg/ml, genetic background: Δrob); 0.0405 ± 0.19 (0.13 µg/ml, genetic background: ΔsoxS); 0.0425 ± 0.12 (0.25 µg/ml, genetic background: wild type); -0.101 ± 0.24 (0.25 µg/ml, genetic background: ΔmarA); 0.121 ± 0.2 (0.25 µg/ml, genetic background: Δrob); 0.165 ± 0.33 (0.25 µg/ml, genetic background: ΔsoxS). In addition, the “promoter activity interaction Z-score” value is -0.283 ± 0.1 (0.51 µg/ml, genetic background: wild type); 0.127 ± 0.37 (0.51 µg/ml, genetic background: ΔmarA); -0.0583 ± 0.11 (0.51 µg/ml, genetic background: Δrob); 0.00237 ± 0.085 (0.51 µg/ml, genetic background: ΔsoxS).

Regarding `NC1CONC1=O` (stereo not drawn) [Cycloserine D], the “promoter activity interaction Z-score” value is -0.0783 ± 0.12 (1 µg/ml, genetic background: wild type); -0.137 ± 0.057 (1 µg/ml, genetic background: ΔmarA); -0.172 ± 0.25 (1 µg/ml, genetic background: Δrob); -0.158 ± 0.078 (1 µg/ml, genetic background: ΔsoxS); -0.121 ± 0.15 (1.9 µg/ml, genetic background: wild type); 0.00534 ± 0.14 (1.9 µg/ml, genetic background: ΔmarA). The “promoter activity interaction Z-score” value is, setting by setting: (1.9 µg/ml, genetic background: Δrob) -0.0886 ± 0.21; (1.9 µg/ml, genetic background: ΔsoxS) 0.0634 ± 0.045; (3.8 µg/ml, genetic background: wild type) -0.109 ± 0.06; (3.8 µg/ml, genetic background: ΔmarA) -0.119 ± 0.032; (3.8 µg/ml, genetic background: Δrob) -0.11 ± 0.062; (3.8 µg/ml, genetic background: ΔsoxS) -0.153 ± 0.013. Also, the “promoter activity interaction Z-score” value is -0.273 ± 0.016 (7.7 µg/ml, genetic background: wild type); -0.299 ± 0.099 (7.7 µg/ml, genetic background: ΔmarA); 0.163 ± 0.27 (7.7 µg/ml, genetic background: Δrob); -0.0525 ± 0.2 (7.7 µg/ml, genetic background: ΔsoxS).

Consider `O=C(O)c1ccccc1O` [Salicylate], for which the “promoter activity interaction Z-score” value was 0.135 ± 0.01 (17.3 µg/ml, genetic background: wild type); 0.0581 ± 0.22 (17.3 µg/ml, genetic background: ΔmarA); 0.184 ± 0.16 (17.3 µg/ml, genetic background: Δrob); -0.0106 ± 0.075 (17.3 µg/ml, genetic background: ΔsoxS); 0.214 ± 0.13 (34.5 µg/ml, genetic background: wild type); 0.401 ± 0.26 (34.5 µg/ml, genetic background: ΔmarA). In addition, the “promoter activity interaction Z-score” value runs as follows: (34.5 µg/ml, genetic background: Δrob) 0.526 ± 0.052; (34.5 µg/ml, genetic background: ΔsoxS) 0.404 ± 0.12; (69.1 µg/ml, genetic background: wild type) 0.771 ± 0.2; (69.1 µg/ml, genetic background: ΔmarA) 0.666 ± 0.1; (69.1 µg/ml, genetic background: Δrob) 0.852 ± 0.25; (69.1 µg/ml, genetic background: ΔsoxS) 0.352 ± 0.1. Further, the “promoter activity interaction Z-score” value amounted to 7.4 ± 0.11 (138.1 µg/ml, genetic background: wild type); 8.571 ± 0.071 (138.1 µg/ml, genetic background: ΔmarA); 6.24 ± 1.4 (138.1 µg/ml, genetic background: Δrob); 6.09 ± 1.6 (138.1 µg/ml, genetic background: ΔsoxS).
